{
  "source": "paper PMC7862700",
  "about": "“An all-to-all approach to the identification of sequence-specific readers for epigenetic DNA modifications on cytosine”",
  "experiment_in_all_cases": "DAPPL (digital affinity profiling via proximity ligation, sequencing); 10 mM Tris-HCl pH 7.5, 50 mM NaCl, 1 mM DTT, 4% glycerol, room temperature, 30 min; GST-TFs on glutathione beads, 16-mer random dsDNA library, 0.1% formaldehyde crosslink after washing; high values mean tight binding",
  "conditions_in_all_cases": "protein: recombinant; tags: N-terminal GST; dsDNA, one strand shown",
  "key": {"[1]": {"biological_target": "T1, FLI1 (Homo sapiens, UniProt Q01543 1-452)", "T1 sequence": "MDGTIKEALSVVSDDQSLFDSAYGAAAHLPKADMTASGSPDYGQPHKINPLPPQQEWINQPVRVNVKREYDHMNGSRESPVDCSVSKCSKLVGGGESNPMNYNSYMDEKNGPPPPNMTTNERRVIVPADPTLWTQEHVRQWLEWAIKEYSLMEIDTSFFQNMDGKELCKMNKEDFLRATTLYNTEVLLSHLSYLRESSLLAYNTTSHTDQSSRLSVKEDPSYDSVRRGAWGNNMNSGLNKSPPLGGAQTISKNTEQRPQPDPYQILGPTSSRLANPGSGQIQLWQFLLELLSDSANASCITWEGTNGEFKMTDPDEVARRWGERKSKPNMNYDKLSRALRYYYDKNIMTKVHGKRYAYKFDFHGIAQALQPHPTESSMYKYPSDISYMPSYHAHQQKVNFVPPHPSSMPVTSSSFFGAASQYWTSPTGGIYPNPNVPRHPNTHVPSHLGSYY", "outline": "(§1)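 Human transcription factors carrying a GST fusion were produced in yeast, bound to glutathione beads, tagged with DNA barcodes and pooled together with a tag-only sample. Each pool was held with 200 nmole of a random double-stranded 16-mer DNA library in Tris/NaCl/DTT/glycerol buffer for 30 min at room temperature, then washed, crosslinked in 0.1% formaldehyde, proximity-ligated with BsaI/T4 ligase (1 h, 37 °C), PCR-amplified and sequenced on an Illumina NextSeq500. Binding signal is the read frequency of each hexamer for a given factor divided by its frequency in the tag-only sample.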"}, "[2]": {"biological_target": "T2, ELK1 (Homo sapiens, UniProt P19419 1-428)", "T2 sequence": "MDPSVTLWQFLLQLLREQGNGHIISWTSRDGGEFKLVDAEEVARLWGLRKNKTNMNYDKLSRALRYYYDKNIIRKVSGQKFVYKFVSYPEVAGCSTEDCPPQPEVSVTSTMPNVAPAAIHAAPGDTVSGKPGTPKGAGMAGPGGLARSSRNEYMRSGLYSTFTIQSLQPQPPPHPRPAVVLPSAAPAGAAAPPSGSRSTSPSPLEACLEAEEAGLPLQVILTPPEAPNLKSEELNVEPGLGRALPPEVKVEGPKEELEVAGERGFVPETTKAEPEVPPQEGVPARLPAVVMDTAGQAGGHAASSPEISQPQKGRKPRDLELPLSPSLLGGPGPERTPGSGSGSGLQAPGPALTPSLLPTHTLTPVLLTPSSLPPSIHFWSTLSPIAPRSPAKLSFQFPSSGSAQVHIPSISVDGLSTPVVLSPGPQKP", "outline": "as §1"}, "[3]": {"biological_target": "T3, GABPA (Homo sapiens, UniProt Q06546 1-454)", "T3 sequence": "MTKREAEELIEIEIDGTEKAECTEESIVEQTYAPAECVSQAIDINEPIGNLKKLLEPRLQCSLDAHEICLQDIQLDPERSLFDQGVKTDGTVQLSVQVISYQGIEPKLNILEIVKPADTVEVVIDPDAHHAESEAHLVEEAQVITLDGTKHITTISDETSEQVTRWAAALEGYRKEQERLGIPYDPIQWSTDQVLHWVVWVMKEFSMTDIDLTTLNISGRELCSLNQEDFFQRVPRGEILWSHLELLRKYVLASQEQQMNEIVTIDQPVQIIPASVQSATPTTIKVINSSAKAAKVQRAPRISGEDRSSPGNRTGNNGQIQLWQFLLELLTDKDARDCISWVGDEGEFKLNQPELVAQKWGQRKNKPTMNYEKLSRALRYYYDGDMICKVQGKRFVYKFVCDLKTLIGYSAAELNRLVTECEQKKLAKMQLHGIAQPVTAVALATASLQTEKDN", "outline": "as §1"}, "[4]": {"biological_target": "T4, ERG (Homo sapiens, UniProt P11308 1-479)", "T4 sequence": "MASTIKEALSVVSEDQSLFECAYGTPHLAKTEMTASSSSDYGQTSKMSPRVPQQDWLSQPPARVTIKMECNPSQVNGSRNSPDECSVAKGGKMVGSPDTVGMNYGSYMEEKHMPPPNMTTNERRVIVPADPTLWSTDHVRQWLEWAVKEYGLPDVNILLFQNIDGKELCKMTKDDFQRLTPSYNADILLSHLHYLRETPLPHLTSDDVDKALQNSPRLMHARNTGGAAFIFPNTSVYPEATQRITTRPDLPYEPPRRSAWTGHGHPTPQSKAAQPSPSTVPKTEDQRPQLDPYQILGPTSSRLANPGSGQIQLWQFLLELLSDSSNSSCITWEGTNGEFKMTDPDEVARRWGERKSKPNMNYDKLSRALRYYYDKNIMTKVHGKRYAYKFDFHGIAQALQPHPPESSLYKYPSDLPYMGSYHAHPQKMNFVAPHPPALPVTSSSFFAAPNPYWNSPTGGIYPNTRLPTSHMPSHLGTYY", "outline": "as §1"}, "[5]": {"biological_target": "ELF1 (Homo sapiens, UniProt P32519 1-619)", "sequence (P32519 whole entry)": "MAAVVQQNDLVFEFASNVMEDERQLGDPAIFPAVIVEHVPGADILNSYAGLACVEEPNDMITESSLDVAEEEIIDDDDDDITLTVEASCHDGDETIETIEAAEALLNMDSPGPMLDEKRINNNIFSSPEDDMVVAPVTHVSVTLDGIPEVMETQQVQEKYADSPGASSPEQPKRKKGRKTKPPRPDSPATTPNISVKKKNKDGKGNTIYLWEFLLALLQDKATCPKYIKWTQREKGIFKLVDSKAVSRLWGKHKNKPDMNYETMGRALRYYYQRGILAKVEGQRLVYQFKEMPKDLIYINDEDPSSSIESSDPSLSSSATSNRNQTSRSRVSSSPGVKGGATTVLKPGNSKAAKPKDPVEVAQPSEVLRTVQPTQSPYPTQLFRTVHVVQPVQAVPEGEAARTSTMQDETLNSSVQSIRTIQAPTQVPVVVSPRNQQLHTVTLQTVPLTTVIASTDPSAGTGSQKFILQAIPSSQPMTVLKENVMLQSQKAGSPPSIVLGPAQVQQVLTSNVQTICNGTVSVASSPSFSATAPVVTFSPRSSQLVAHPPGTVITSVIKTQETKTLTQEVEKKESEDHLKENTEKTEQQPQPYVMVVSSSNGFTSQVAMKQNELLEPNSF", "outline": "as §1"}, "[6]": {"biological_target": "T5, EHF (Homo sapiens, UniProt Q9NZC4 1-300)", "T5 sequence": "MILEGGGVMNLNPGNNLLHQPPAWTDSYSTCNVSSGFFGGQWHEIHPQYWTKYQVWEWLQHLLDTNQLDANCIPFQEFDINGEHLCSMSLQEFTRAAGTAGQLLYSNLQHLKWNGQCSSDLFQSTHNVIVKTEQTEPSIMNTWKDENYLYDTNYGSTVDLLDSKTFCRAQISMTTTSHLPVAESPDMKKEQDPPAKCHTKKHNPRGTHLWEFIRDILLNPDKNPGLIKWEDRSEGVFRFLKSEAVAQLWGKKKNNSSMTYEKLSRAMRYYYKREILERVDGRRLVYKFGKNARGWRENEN", "outline": "as §1"}, "[7]": {"biological_target": "SPI1 (Homo sapiens, UniProt P17947 1-270)", "outline": "as §1"}, "[8]": {"biological_target": "SPIB (Homo sapiens, UniProt Q01892 1-262)", "sequence (Q01892 whole entry)": "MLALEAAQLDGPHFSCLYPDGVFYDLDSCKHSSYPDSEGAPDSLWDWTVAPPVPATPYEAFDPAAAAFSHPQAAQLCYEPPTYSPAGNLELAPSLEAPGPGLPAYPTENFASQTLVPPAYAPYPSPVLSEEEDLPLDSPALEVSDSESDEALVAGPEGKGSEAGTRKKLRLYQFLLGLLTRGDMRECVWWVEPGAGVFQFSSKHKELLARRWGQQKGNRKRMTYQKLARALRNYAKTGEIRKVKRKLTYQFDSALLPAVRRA", "outline": "as §1"}, "[9]": {"biological_target": "T6, ELK3 (Homo sapiens, UniProt P41970 1-407)", "T6 sequence": "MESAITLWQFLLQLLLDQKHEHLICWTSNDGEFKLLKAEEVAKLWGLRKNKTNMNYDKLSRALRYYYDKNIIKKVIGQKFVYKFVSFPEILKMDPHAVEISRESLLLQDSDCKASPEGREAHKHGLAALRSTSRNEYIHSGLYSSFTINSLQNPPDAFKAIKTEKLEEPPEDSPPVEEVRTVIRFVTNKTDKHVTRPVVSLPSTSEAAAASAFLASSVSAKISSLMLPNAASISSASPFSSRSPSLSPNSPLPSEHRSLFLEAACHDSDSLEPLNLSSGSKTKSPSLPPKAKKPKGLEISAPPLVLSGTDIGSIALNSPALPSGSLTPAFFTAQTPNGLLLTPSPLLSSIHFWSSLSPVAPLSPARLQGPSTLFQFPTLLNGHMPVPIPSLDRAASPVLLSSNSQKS", "outline": "as §1"}},
  "data": [
    {"sequence": "CTTGTG", "values": [
      {"measurement": "binding signal", "setting": "[1]", "value": "1.57 fold enrichment (6-mer frequency, TF over GST control)"},
      {"measurement": "binding signal", "setting": "[2]", "value": "1.58 fold enrichment (6-mer frequency, TF over GST control)"},
      {"measurement": "binding signal", "setting": "[3]", "value": "1.45 fold enrichment (6-mer frequency, TF over GST control)"},
      {"measurement": "binding signal", "setting": "[4]", "value": "1.45 fold enrichment (6-mer frequency, TF over GST control)"},
      {"measurement": "binding signal", "setting": "[5]", "value": "1.46 fold enrichment (6-mer frequency, TF over GST control)"},
      {"measurement": "binding signal", "setting": "[6]", "value": "1.44 fold enrichment (6-mer frequency, TF over GST control)"},
      {"measurement": "binding signal", "setting": "[7]", "value": "1.46 fold enrichment (6-mer frequency, TF over GST control)"},
      {"measurement": "binding signal", "setting": "[8]", "value": "1.68 fold enrichment (6-mer frequency, TF over GST control)"},
      {"measurement": "binding signal", "setting": "[9]", "value": "1.6 fold enrichment (6-mer frequency, TF over GST control)"}
    ]}
  ]
}
